Consider 24 compounds from PubChem BioAssay (Tox21).

Records with an inconclusive call do not appear. A call without a number means that no potency is given here. A number with no mark means an inactive call. The source made the active and inactive calls. Calls follow the shape of the full dose curve.

A short description of the assay: qHTS assay to identify small molecule agonists of the hypoxia (HIF-1) signaling pathway - cell viability counter screen (AID 1224844). Also: nearly all actives have a fitted effect of over 50% in size. The following applies: HRE-bla ME-180 viability, CellTiter-Glo luminescence, 17 h; series mostly up to 76.8 µM. The gist of the method:
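HRE-bla ME-180; 0.5% dFBS; cpd 17 h, 37C, 5% CO2; CellTiter-Glo lum., 30 min RT, post-FRET read, same wells.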
Consider `CC1=CC(=O)CCC1`, for which the Potency result was “inactive”. On the same count and under the same terms, with `NC(CS)C(=O)O` (centres undefined) the entry was “inactive”; with `CCc1cc(S(=O)(=O)O)c2cc(C(C)C)cccc1-2`, “inactive”; with `CCCCCCCCN(C)CCCCCCCC`, “inactive”.

In the case of `CCCOc1ccccc1-c1nc2n[nH]nc2c(=O)[nH]1`, the Potency result was “inactive”. The same measure, in the same setting: with `CC(C)c1ccc2oc3nc(N)c(C(=O)O)cc3c(=O)c2c1` the entry was “inactive”. Same read-out and setting: with `CN(C)CCn1nnnc1SCC1=C(C(=O)O)N2C(=O)[C@@H](NC(=O)Cc3csc(N)n3)[C@H]2SC1` the entry was “inactive”; with `NS(=O)(=O)c1cc2c(cc1C(F)(F)F)NC(Cc1ccccc1)NS2(=O)=O` (centres undefined), “inactive”. Still for that read-out and setting: with `COc1ccc(NC(C)=O)cc1` the entry was “inactive”; with `Cc1c(F)cc2c(=O)c(C(=O)O)cn3c2c1CCC3C` (centres undefined), “inactive”. On to `CCCCCCC(CCCCCCCCCCC(=O)OCC(COC(C)=O)OC(C)=O)OC(C)=O` (centres undefined), for which the Potency entry was “inactive”. Still for that read-out and setting: with `CCN(CC)S(=O)(=O)c1ccc(C(=O)O)cc1` the entry was “inactive”. With `C=C(C)C(=O)OCCCCCCCCCCCCCCCCCC`, the activity change, negative = cytotoxicity was 5.2% [at 15.8 µM]. `Nc1cc(N)cc(C(=O)O)c1`: the Potency entry was “inactive”. For the compound `CC(C)CCCC(C)NCCC(C)C` (centres undefined), the Potency entry is “inactive”. The same measure, in the same setting: with `CCCCC1CCCCC(=O)O1` (centres undefined) the entry was “inactive”.

For `O=C1OC(=O)c2cc([N+](=O)[O-])ccc21`, the Potency result was “inactive”.

On to `CNc1ncnc2nc[nH]c12`, for which the Potency result was “inactive”. The same measure, in the same setting: with `CCCCC=O` the entry was “inactive”; with `N#CC1(O)CCCCC1`, “inactive”; with `COC(=O)c1ccc(C(=O)OC)c(C(=O)OC)c1`, “inactive”.

As for `CC(C)c1cccc(O)c1`, the Potency entry was “inactive”. On the same count and under the same terms, with `Nc1nc2c(ncn2CCC(CO)CO)c(=O)[nH]1` the entry was “inactive”; with `CC(C)(C)OC(=O)N1C[C@@H](F)C[C@H]1C(=O)O`, “inactive”.
